LT uptake inh – anthrax lethal toxin internalization inhibition | 0.67% of 70,000 active | AID 912 | Cells, anthrax lethal toxin internalization, FRET ratio (460/530) | Potency, µM (top dose mostly 40 µM), without a hit: at the highest dose activity change, negative = inhibition, hits mostly inhibitors; also: % is scaled to controls: 0 for no effect and ±100 for the full control effect; nearly all actives have a fitted effect of over 50% in size
AmpC inh no det – AmpC beta-lactamase inhibition, detergent-free assay | Potency, µM (doses to about 28.7 µM), for inactives: at the top dose activity change, negative = inhibition | 1.8% of 71,000 active | AmpC nitrocefin hydrolysis, absorbance 480 nm, no detergent; also: % of control where 0% means no effect
Target sequence (P00811 whole entry, looked up): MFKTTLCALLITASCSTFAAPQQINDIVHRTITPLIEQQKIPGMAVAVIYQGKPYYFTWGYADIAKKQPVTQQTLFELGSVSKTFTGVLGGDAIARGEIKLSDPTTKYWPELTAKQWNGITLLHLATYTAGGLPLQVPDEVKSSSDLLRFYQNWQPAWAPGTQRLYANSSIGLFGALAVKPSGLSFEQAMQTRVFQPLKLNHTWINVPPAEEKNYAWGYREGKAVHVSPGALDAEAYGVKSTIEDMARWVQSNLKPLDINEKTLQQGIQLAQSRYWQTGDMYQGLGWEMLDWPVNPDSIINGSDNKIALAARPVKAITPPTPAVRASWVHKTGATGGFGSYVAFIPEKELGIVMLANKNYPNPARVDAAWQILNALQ
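Enzyme, pH 7.0 phosphate. Compound titrations were pre-incubated with AmpC for 15 min at room temperature before nitrocefin (stock 800 uM) addition; product formation was recorded at 480 nm every 20 s for 4 min.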
AmpC det inh – inhibitors of E. coli AmpC beta-lactamase with detergent; 0.09% of 71,000 active; P00811; purified AmpC, nitrocefin hydrolysis with detergent; AID 584; Potency, µM (top dose mostly 28.7 µM), for the others: at the top dose activity change, negative = inhibition; active = well fitted curve in the direction sought with a large enough effect; inconclusive = small, poorly fitted or top-dose-only effect; also: % is scaled to controls: 0 for no effect and ±100 for the full control effect
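E. coli AmpC (5.3 nM) in 20 mM phosphate pH 7.0 with 0.01% Triton X-100, preincubated 15 min RT with compound; nitrocefin (2 uL of 800 uM stock) hydrolysis followed by 480 nm absorbance every 20 s over 4 min.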
Prx2 Sm inh – blocks S. mansoni peroxiredoxin 2 enzymatic activity; Potency, µM; S. mansoni Prx2 activity coupled to TGR/GSH (TGR is thioredoxin glutathione reductase), NADPH fluorescence loss, qHTS; 0.07% of 65,000 active; AID 448
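Prx2 activity was followed as the loss of NADPH fluorescence (ex 365/em 450 nm), read every 30 sec for 8 min after H2O2 start. The enzyme mix (50 nM Prx2, 25 nM TGR, GSH, NADPH; pH 7.4 phosphate buffer) was incubated with compound for 15 min at room temperature first.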
* marks the source's active call; other numbers are inactive results; ? = inconclusive; nt = no result shown; [ ] = remark or other dose. An excerpt weighted towards active compounds, which were near 2.6% of everything screened. Unless noted, calls follow the shape of the full dose curve. Potency is read from the fitted curve at half-maximal effect.

SMILES	LT uptake inh	AmpC inh no det	AmpC det inh	Prx2 Sm inh
Cc1cc2c(nc1C)CCCN2C[C@@H](O)CN1CCN(C)CC1	3%[1.6 µM]	nt	nt	nt
CN[C@H]1[C@H](C)O[C@@H](O[C@@H]2C/C=C(/C)C/C(C)=C\C=C/CC[C@@H](C)CNC(=O)/C=C\C=C/[C@H]2C)C[C@@H]1O	?	17%[5.75 µM]	-2%[5.75 µM]	>57
CC(C)CCn1c(SCC#N)nc2c(sc3ccccc32)c1=O	9%	-3%	4%	>57
Nc1ncnc2c1ncn2[C@@H]1O[C@@H](CO)[C@H](O)[C@@H]1O	?	0%	-2%	>57
CCN(CC)CCCN1C(=O)C(O)=C(C(C)=O)C1c1ccc(OC)cc1OC (stereo not given)	-3%	4µM*[single pt active]	12%	>57
CC1CCN(C(=O)CSc2nnc(Cc3cc(=O)[nH]c(=O)[nH]3)n2-c2ccc(Cl)cc2)CC1	-2%	4µM*[single pt active]	8%	>57
CCOC(=O)N1CCC(Nc2c(NCCCN(C)Cc3ccccc3)c(=O)c2=O)CC1	6%	4µM*[single pt active]	15%	>57
c1nc(NC2CCNCC2)c2cc(-c3ccoc3)ccc2n1	-10%	15%	6%	>57
O=C(NCc1ccco1)C1CCN(c2ccc(N3CCOCC3)nn2)CC1	5%	4µM*[single pt active]	11%	>57
CCCc1cc(C(=O)Nc2cccnc2)no1	-13%	4µM*[single pt active]	11%	>57
COC(=O)c1cc(-c2ccc(OC)c(OC)c2)n[nH]1	-13%	3%	-3%	>57
CCOC(=O)N1CCN(C(=O)c2sc3nc(-c4ccc(F)cc4)cn3c2C)CC1	0%	119%	-4%	>57
Cc1cccc(C2CC(c3ccccc3)Nc3ncnn32)c1 (stereo not given)	-1%	4µM*[single pt active]	15%	>57
CCCCCCCCCCCCCC(=O)O[C@H]1[C@@H](C)[C@@]2(O)[C@@H](C=C(CO)C[C@]3(O)C(=O)C(C)=C[C@@H]23)C2C(C)(C)[C@]21OC(C)=O (stereo not given in full)	?	108%	-6%	>26
CN1CCC2(CC1)CCN(C(=O)c1cc(C(F)(F)F)cc(C(F)(F)F)c1)CC2	-7%	6%	-2%	>57
CS/C(=N\S(=O)(=O)c1cccs1)NC(=O)CSc1nc2ccccc2s1	?	13µM*	-4%	>57
CC(C)CCOC(=O)C1C2C=CC3(CN(Cc4cccs4)C(=O)C13)O2 (stereo not given)	-9%	4µM*[single pt active]	9%	>57
COc1ccc(S(=O)(=O)N2CCCC(C(=O)Nc3cccnc3)C2)cc1Cl (stereo not given)	-10%	41%	10%	>57
COc1ccc(OC)c(NC(=O)c2nnn(CCc3ccccc3)c2N)c1	-13%	4µM*[single pt active]	12%	>57
CCOC(=O)C1CCCN(c2c(NCCCN(C)c3ccccc3)c(=O)c2=O)C1 (stereo not given)	?	42%	11%	>57
Cc1cc(NC(=O)C2CC(c3ccc(F)cc3)=NO2)no1 (stereo not given)	-23%	4µM*[single pt active]	11%	>57
COc1ccccc1OCc1nnc(SCC(=O)c2cc(Cl)ccc2OC)o1	13µM*	35%	0%	>57
CN1CCN(C(=O)c2cc3c(s2)-c2ccccc2S(=O)(=O)C3)CC1	-3%	4µM*[single pt active]	11%	>57
N#CC1=C(N)NC(SCC(=O)Nc2ccccc2)=C(C#N)C12CCCC2	10µM*	-20%	6%	>57
O=C1c2ccccc2C(Nc2cccnc2)N1Cc1ccccc1Cl (stereo not given)	-15%	4µM*[single pt active]	12%	>57
SMILES	LT uptake inh	AmpC inh no det	AmpC det inh	Prx2 Sm inh
COc1ccccc1NC(=O)NCCCN1CCN(c2cccc(Cl)c2)CC1	?	4µM*[single pt active]	12%	>57
COC(=O)[C@H](N)CCCN=C(N)N[N+](=O)[O-]	4%	-14%	-3%	>57
COc1ccc(CCN2C(=O)CCC2(C)C(=O)NCc2cccnc2)cc1OC (stereo not given)	-2%	-3%	-2%	>57
CC1CCC(NC(=O)c2cc3c(=O)n(C)c4ccccc4c3n2C)CC1 (stereo not given)	-18%	4µM*[single pt active]	18%	>57
CCOC(=O)N1CCC(Nc2c(-c3ccc(C)c(C)c3)c(=O)c2=O)CC1	10%	14%	-1%	>57
COc1cccc(-c2cncnc2-n2ccnc2)c1	8%	-16%	-11%	>57
Cc1nc(NCc2ccccc2)c2nc(-c3ccccc3)n(C3CCN(Cc4ccccc4)C3)c2n1 (stereo not given)	?	70%	15%	nt
O=C1Nc2ccccc2OC1CC(=O)N1CCOCC1 (stereo not given)	-5%	3.2µM*[single pt active]	14%	>57
COc1ccc(-c2cc(-c3ccccc3O)[nH]n2)cc1OC	13µM*	46%	8%	nt
CCCC(=O)OC(=O)CCC	-15%	-11%	9%	nt
CC(=O)Oc1ccc(C(c2ccc(OC(C)=O)cc2)c2ccccn2)cc1	0.16µM*	57%	12%	>57
COc1ccc(-c2nnc(NC(=O)c3ccc(S(=O)(=O)N4CCCc5ccccc54)cc3)o2)cc1	-13%	13µM*	9%	>57
COc1cc(NC(=O)c2nnn(Cc3ccc(SC)cc3)c2N)cc(OC)c1	?	4µM*[single pt active]	11%	>57
COc1ccccc1S(=O)(=O)Cc1ccc(C(=O)N2CCCC2)o1	6%	22%	11%	>57
COc1ccccc1N1CCN(Cc2cc(Br)c(O)c3ncccc23)CC1	?	2.5µM*[single pt active]	17%	>57
CCCOc1nc(N)c(C#N)c(-c2ccccc2F)c1C#N	7.9µM*	0%	-3%	>57
O=C1C=C[C@@H](O)[C@@H]2[C@H]3C(=O)N(c4ccc(F)cc4F)C(=O)[C@@H]3CC[C@@H]12	-3%[8 µM]	nt	nt	nt
COc1ccc(C(OCCN2CCC[C@@H](C(=O)O)C2)(c2ccc(OC)cc2)c2ccc(OC)cc2)cc1	-19%	147%	-2%	>57
CC(C)[C@@H](CC(=O)N[C@@H]1CCNC[C@H]1C(=O)N[C@H](CC(=O)N[C@@H](CCC(=O)O)CC(=O)O)Cc1ccccc1)NC(=O)C[C@H](Cc1c[nH]c2ccccc12)NC(=O)[C@@H]1CNCC[C@H]1N	-8%	116%	-3%	>57
COc1ccc(C2CC(c3ccco3)n3ncnc3N2)cc1 (stereo not given)	-10%	2.5µM*[single pt active]	8%	>57
COc1ccc(O)c(-c2cc(-c3cccc(Br)c3)n[nH]2)c1	?	-20%	17%	nt
CCCOc1nc2c(c(=O)n(C)c(=O)n2C)n1CCC	-3%	11%	22%	>57
COc1ccc(S(=O)(=O)N(CCCN2CCCC2=O)Cc2cc3cc(C)c(C)cc3[nH]c2=O)cc1	16%	156%	-2%	58*
COc1ccc(OC)c(NS(=O)(=O)c2ccc(NC(=O)C3COc4ccccc4O3)cc2)c1 (stereo not given)	?	10µM*	0%	nt
O=C(c1cnn2ccccc12)N(Cc1ccco1)C1CCCC1	0%	4µM*[single pt active]	10%	>57
Cc1cccc(CNc2ncncc2-c2ccccc2C)c1	-11%	41%	10%	>57
CS(=O)(=O)c1sc2nc(-c3cccs3)cc(-c3ccccc3)c2c1N	?	10µM*[single pt active]	-4%	>57
COc1ccc(-n2c(=O)c(C)nc3cnc(N4CCNCC4)nc32)cc1	?	42%	-3%	>57
O=C(Nc1nccs1)C1CCN(S(=O)(=O)c2cccnc2)CC1	0%	-6%	10%	>57

From PubChem BioAssay
